# According to PubChem BioAssay (Tox21):
# Values without a mark were called inactive. Results filed as inconclusive are left out. A call without a number means that no potency is given here. Active and inactive are the calls of the source. Unless noted, the call rests on the fitted dose curve; in most records, active means well fitted curve in the direction sought with a large enough effect in the repeat runs; inconclusive means weak or mixed curves; inactive means no such curve, though single readings can be large; an effect the other way counts as inactive or inconclusive.
# Experiments:
# [1] = qHTS assay for small molecule agonists of the p53 signaling pathway (AID 651631; calls by dose curve; further: nearly all actives have a fitted effect of over 15% in size)
# Summary of the method: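 HCT-116 cells carrying a stable p53 response element–beta-lactamase reporter were plated, rested 5 h at 37 °C, then exposed to compound in DMSO for 16 h at 37 °C; reporter activity was read as FRET substrate fluorescence after 2 h at room temperature.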
# [2] = qHTS assay for small molecules that induce genotoxicity in human embryonic kidney cells expressing luciferase-tagged ATAD5 (AID 651632); further: nearly all actives have a fitted effect of over 15% in size
# Summary of the method: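 Cells were seeded at 2,000 per well, dosed with compound, and incubated 16 hr at 37C in 5% CO2. Luciferase activity was then quantified after a 30 min room-temperature incubation with Amplite.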
# [3] = qHTS assay for small molecules that induce genotoxicity in human embryonic kidney cells expressing luciferase-tagged ATAD5 - cell viability (AID 651634; calls by dose curve; further: nearly all actives have a fitted effect of over 25% in size)
# Summary of the method: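 Cells (HEK293T, luciferase-tagged ATAD5) are seeded at 2,000 per well, dosed with compound or DMSO vehicle, and incubated 15.5 hr at 37C and 5% CO2. CellTiter-Fluor is added for 30 min before fluorescence is measured.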
# [4] = qHTS assay for small molecule disruptors of the mitochondrial membrane potential - cell viability (AID 720634; calls by dose curve;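 further: human HepG2 liver cancer cells; series mostly up to about 83 µM; nearly all actives have a fitted effect of over 20% in size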)
# Summary of the method: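 Cytotoxicity was measured by ATP quantitation in HepG2 wells that had first been treated with compound for 1 hr and stained with m-MPI dye; CellTiter-Glo incubation was 30 min at room temperature.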
# [5] = qHTS assay to test for compound auto fluorescence at 590 nm (red) in HepG2 cells (AID 720674)
# Summary of the method: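 Fluorescence at 590 nm emission following 540 nm excitation was recorded from HepG2 wells one hour after compound transfer, with DMSO-only wells as vehicle and Rose Bengal sodium equivalency as the scale.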
# [6] = qHTS assay to test for compound auto fluorescence at 535 nm (green) in HepG2 cells (AID 720675)
# [7] = qHTS assay to test for compound auto fluorescence at 460 nm (blue) in HEK293 cells (AID 720678)
# Summary of the method: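 Intrinsic compound fluorescence is recorded in live HEK293 cultures after overnight incubation at 37C, 5% CO2, using excitation 405 nm and emission 460 nm. Values are referenced to triamterene.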
# [8] = qHTS assay to test for compound auto fluorescence at 590 nm (red) in HEK293 cells (AID 720679)
# Summary of the method: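 Red autofluorescence, HEK293 cells: 2,000 cells/well; attach 4-5 hr 37C; add 23 nL cpd or DMSO; incubate o/n 37C 5% CO2; read Ex540/Em590; Rose Bengal sodium reference.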
# [9] = qHTS assay to test for compound auto fluorescence at 460 nm (blue) in HEK293 cell free culture (AID 720681)
# Summary of the method: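 Compounds were added to cell-free DMEM with 10% FBS and fluorescence read directly. The blue channel used 405 nm excitation and 460 nm emission, with triamterene as the reference fluorophore.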
# [10] = qHTS assay to test for compound auto fluorescence at 535 nm (green) in HEK293 cell free culture (AID 720682)
# Summary of the method: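 Read-out: 485/535 nm fluorescence intensity, calibrated against fluorescein. Medium only (DMEM + 10% FBS, no cells); test compound or DMSO vehicle added by pintool before plate reading.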
# [11] = qHTS assay to test for compound auto fluorescence at 590 nm (red) in HEK293 cell free culture (AID 720683)
# Summary of the method: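 Cell-free wells of DMEM with 10% FBS received compound, and intrinsic fluorescence was read at excitation/emission 540/590 nm. Values expressed as equivalence to Rose Bengal sodium.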
# [12] = qHTS assay to test for compound auto fluorescence at 590 nm (red) in HepG2 cell free culture (AID 720684)
# Summary of the method: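 Rose Bengal sodium served as the reference for red signal. Test compounds were dispensed into serum-containing MEM (10% FBS) without cells, and plates were read at 540/590 nm.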
# [13] = qHTS assay to test for compound auto fluorescence at 460 nm (blue) in HepG2 cell free culture (AID 720685)
# Summary of the method: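 Cell-free plates of MEM plus 10% FBS received 23 nL compound or DMSO vehicle; blue-channel (405/460 nm) intensity scored against triamterene as reference fluorophore.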
# [14] = qHTS assay to test for compound auto fluorescence at 535 nm (green) in HepG2 cell free culture (AID 720686)
# [15] = qHTS assay to test for compound auto fluorescence at 460 nm (blue) in HepG2 cells (AID 720687)
# Summary of the method: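 HepG2 cells in MEM with 10% FBS, attached overnight at 37 C, were exposed to compound or DMSO for 1 hr at 37 C, 5% CO2. Blue fluorescence was read at 405/460 nm, with triamterene as reference fluorophore.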
# [16] = biological target: Glucocorticoid receptor (Homo sapiens) (UniProt P04150); test: qHTS assay to identify small molecule agonists of the glucocorticoid receptor (GR) signaling pathway (AID 720691; active means well fitted activation curve with a large enough effect in the signal ratio in the repeat runs, not every such curve was filed as active; the % refers to the signal ratio)
# Chain of Glucocorticoid receptor (Homo sapiens) (P04150 whole entry, looked up): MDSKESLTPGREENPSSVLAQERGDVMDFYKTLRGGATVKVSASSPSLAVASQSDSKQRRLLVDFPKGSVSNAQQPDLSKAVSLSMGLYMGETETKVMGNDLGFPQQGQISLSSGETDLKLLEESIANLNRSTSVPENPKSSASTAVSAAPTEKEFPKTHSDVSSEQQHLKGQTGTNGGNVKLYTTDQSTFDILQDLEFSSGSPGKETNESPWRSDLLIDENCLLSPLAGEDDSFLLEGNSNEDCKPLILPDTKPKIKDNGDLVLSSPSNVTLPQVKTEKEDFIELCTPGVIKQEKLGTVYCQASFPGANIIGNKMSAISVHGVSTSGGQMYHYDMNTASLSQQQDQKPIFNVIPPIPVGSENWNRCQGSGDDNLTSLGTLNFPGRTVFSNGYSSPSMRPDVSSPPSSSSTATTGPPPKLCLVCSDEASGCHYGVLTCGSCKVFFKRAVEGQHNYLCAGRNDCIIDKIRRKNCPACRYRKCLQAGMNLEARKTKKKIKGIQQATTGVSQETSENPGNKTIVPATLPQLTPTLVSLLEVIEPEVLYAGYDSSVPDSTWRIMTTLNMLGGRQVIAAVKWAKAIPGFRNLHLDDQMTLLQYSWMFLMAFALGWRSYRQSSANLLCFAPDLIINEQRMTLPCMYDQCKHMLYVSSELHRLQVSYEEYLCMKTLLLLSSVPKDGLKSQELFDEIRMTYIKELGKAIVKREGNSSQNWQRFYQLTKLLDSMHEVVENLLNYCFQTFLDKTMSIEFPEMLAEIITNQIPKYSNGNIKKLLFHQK
# Summary of the method: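 Steps: seed GR-bla HeLa cells, incubate 4 h at 37 C/5% CO2; pin-transfer DMSO-dissolved compounds; incubate 18 h at 37 C; add LiveBLAzer B/G FRET substrate; after 2 h at room temperature, measure fluorescence.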
# [17] = biological target: Glucocorticoid receptor (Homo sapiens) (UniProt P04150); test: qHTS assay to identify small molecule antagonists of the glucocorticoid receptor (GR) signaling pathway (AID 720692; active means well fitted inhibition curve with a large enough effect in the signal ratio in the repeat runs, not every such curve was filed as active; the % refers to the signal ratio)
# Summary of the method: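 Antagonism was scored as loss of dexamethasone-driven (5 nM final) reporter signal in HeLa cells bearing a glucocorticoid response element–beta-lactamase construct, after 18 h compound exposure at 37 C and 2 h FRET substrate loading.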
# [18] = qHTS assay for small molecule agonists of the p53 signaling pathway - cell viability (AID 651633; calls by dose curve; further: series mostly up to about 83 µM; nearly all actives have a fitted effect of over 30% in size)
# Summary of the method: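 p53RE-bla cells were treated with compound for 16 hours at 37 C. Cytotoxicity was then measured as CellTiter-Glo luminescence after 30 min at room temperature.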
# [19] = qHTS assay for small molecule disruptors of the mitochondrial membrane potential (AID 720635); further: potency means the concentration at half of the fitted maximal effect
# Summary of the method: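 HepG2 cells exposed to compound 1 hr at 37C, then Mito-MPS dye 30 min. Ratio read of aggregate (540/590 nm) versus monomer (490/535 nm) fluorescence.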
# [20] = qHTS assay to test for compound auto fluorescence at 535 nm (green) in HEK293 cells (AID 720680)
compound,measurement,setting,value
CC(=O)Nc1ccc(C)c(Cl)c1,Potency,[1],inactive
same,Potency,[2],inactive
same,Potency,[3],inactive
same,Potency,[4],inactive
same,outcome,[5],inactive
same,outcome,[6],inactive
same,outcome,[7],inactive
same,outcome,[8],inactive
same,outcome,[9],inactive
same,outcome,[10],inactive
same,outcome,[11],inactive
same,outcome,[12],inactive
same,outcome,[13],inactive
same,outcome,[14],inactive
same,outcome,[15],inactive
same,Potency,[16],inactive
same,Potency,[17],inactive
NNS(=O)(=O)c1ccc(Oc2ccc(S(=O)(=O)NN)cc2)cc1,Potency,[1],inactive
same,Potency,[2],inactive
same,Potency,[18],inactive
same,Potency,[3],inactive
same,Potency,[4],inactive
same,outcome,[5],inactive
same,outcome,[6],inactive
same,outcome,[7],inactive
same,outcome,[8],inactive
same,outcome,[9],inactive
same,outcome,[10],inactive
same,outcome,[11],inactive
same,outcome,[12],inactive
same,outcome,[14],inactive
same,outcome,[15],inactive
CC(C)=CCC[C@](C)(O)[C@@H]1CC=C(C)CC1,Potency,[1],inactive
same,Potency,[18],inactive
same,Potency,[3],inactive
same,Potency,[4],inactive
same,Potency,[19],30.6 µM (active)
same,outcome,[5],inactive
same,outcome,[6],inactive
same,outcome,[7],inactive
same,outcome,[8],inactive
same,outcome,[20],inactive
same,outcome,[9],inactive
same,outcome,[10],inactive
same,outcome,[11],inactive
same,outcome,[12],inactive
same,outcome,[13],inactive
same,outcome,[14],inactive
same,outcome,[15],inactive
same,Potency,[16],inactive
CCN1CC(CCN2CCOCC2)C(c2ccccc2)(c2ccccc2)C1=O (stereo not drawn),Potency,[1],inactive
same,Potency,[2],inactive
same,Potency,[3],inactive
same,Potency,[4],inactive
same,Potency,[19],inactive
same,outcome,[5],inactive
same,outcome,[6],inactive
same,outcome,[7],inactive
same,outcome,[8],inactive
same,outcome,[20],inactive
same,outcome,[9],inactive
same,outcome,[10],inactive
same,outcome,[11],inactive
same,outcome,[12],inactive
same,outcome,[13],inactive
same,outcome,[14],inactive
same,outcome,[15],inactive
same,Potency,[16],inactive
same,Potency,[17],inactive
O=C1C=CC(=O)O1,Potency,[1],inactive
same,Potency,[2],inactive
same,Potency,[18],inactive
same,Potency,[3],inactive
same,Potency,[4],inactive
same,outcome,[5],inactive
same,outcome,[6],inactive
same,outcome,[7],inactive
same,outcome,[8],inactive
same,outcome,[9],inactive
same,outcome,[10],inactive
same,outcome,[11],inactive
same,outcome,[12],inactive
same,outcome,[14],inactive
same,outcome,[15],inactive
same,Potency,[16],inactive
same,Potency,[17],inactive
Nc1cccc(S(=O)(=O)O)c1,Potency,[1],inactive
same,Potency,[18],inactive
same,Potency,[3],inactive
same,Potency,[4],inactive
same,Potency,[19],0.0972 µM (active)
same,outcome,[5],inactive
same,outcome,[6],inactive
same,outcome,[7],inactive
same,outcome,[8],inactive
same,outcome,[20],inactive
same,outcome,[9],inactive
same,outcome,[10],inactive
same,outcome,[11],inactive
same,outcome,[12],inactive
same,outcome,[13],inactive
same,outcome,[14],inactive
same,outcome,[15],inactive
same,Potency,[16],inactive
C[C@]12C(=O)OC(=O)[C@H]1[C@H]1C=C[C@@H]2C1,Potency,[1],inactive
same,Potency,[2],inactive
same,Potency,[3],inactive
same,Potency,[4],inactive
same,outcome,[5],inactive
same,outcome,[6],inactive
same,outcome,[7],inactive
same,outcome,[8],inactive
same,outcome,[20],inactive
same,outcome,[9],inactive
same,outcome,[10],inactive
same,outcome,[11],inactive
same,outcome,[12],inactive
same,outcome,[13],inactive
same,outcome,[14],inactive
same,outcome,[15],inactive
same,Potency,[16],inactive
same,Potency,[17],inactive
OCCN(CCO)c1ccccc1,Potency,[1],inactive
same,Potency,[2],inactive
same,Potency,[3],inactive
same,Potency,[4],inactive
same,outcome,[5],inactive
same,outcome,[6],inactive
same,outcome,[7],inactive
same,outcome,[8],inactive
same,outcome,[20],inactive
same,outcome,[9],inactive
same,outcome,[10],inactive
same,outcome,[11],inactive
same,outcome,[12],inactive
same,outcome,[13],inactive
same,outcome,[14],inactive
same,outcome,[15],inactive
same,Potency,[16],inactive
same,Potency,[17],inactive
NCCCN1CCN(CCCN)CC1,Potency,[1],inactive
same,Potency,[2],inactive
same,Potency,[3],inactive
same,Potency,[4],inactive
same,Potency,[19],inactive
same,outcome,[5],inactive
same,outcome,[6],inactive
same,outcome,[7],inactive
same,outcome,[8],inactive
same,outcome,[20],inactive
same,outcome,[9],inactive
same,outcome,[10],inactive
same,outcome,[11],inactive
same,outcome,[12],inactive
same,outcome,[13],inactive
same,outcome,[14],inactive
same,outcome,[15],inactive
same,Potency,[16],inactive
same,Potency,[17],inactive
CCCCOc1cc(C(=O)NCCN(CC)CC)c2ccccc2n1,Potency,[1],inactive
same,Potency,[2],inactive
same,Potency,[3],inactive
same,Potency,[4],inactive
same,"fluorescence, relative to Rose Bengal",[5],-0.403% [at 18.6 µM]
same,"fluorescence, % of fluorescein control",[6],0.0079% [at 18.6 µM]
same,"fluorescence, % of triamterene",[7],-0.0164% [at 18.6 µM]
same,"fluorescence, % of fluorescent control",[8],-0.209% [at 18.6 µM]
same,"fluorescence, % of fluorescent control",[9],0.0819% [at 18.6 µM]
same,activity change,[10],-0.0175% [at 18.6 µM]
same,"fluorescence, % of fluorescent control",[11],-0.187% [at 18.6 µM]
same,"fluorescence, % of Rose Bengal",[12],0.52% [at 18.6 µM]
same,"fluorescence, % of fluorescent control",[13],0.0544% [at 18.6 µM]
same,"fluorescence, % of fluorescein control",[14],-0.0334% [at 18.6 µM]
same,"fluorescence, % of fluorescent control",[15],-0.0681% [at 18.6 µM]
same,Potency,[16],inactive
Cc1cc(S(=O)(=O)O)c(N)cc1Cl,Potency,[1],inactive
same,Potency,[18],inactive
same,Potency,[3],inactive
same,Potency,[4],inactive
same,Potency,[19],inactive
same,outcome,[5],inactive
same,outcome,[6],inactive
same,outcome,[7],inactive
same,outcome,[8],inactive
same,outcome,[20],inactive
same,outcome,[9],inactive
same,outcome,[10],inactive
same,outcome,[11],inactive
same,outcome,[12],inactive
same,outcome,[13],inactive
same,outcome,[14],inactive
same,outcome,[15],inactive
same,Potency,[16],inactive
same,Potency,[17],inactive
OCCN(CCO)CCN(CCO)CCO,Potency,[1],inactive
same,Potency,[18],inactive
same,Potency,[3],inactive
same,Potency,[4],inactive
same,Potency,[19],inactive
same,outcome,[5],inactive
same,outcome,[6],inactive
same,outcome,[7],inactive
same,outcome,[8],inactive
same,outcome,[20],inactive
same,outcome,[9],inactive
same,outcome,[10],inactive
same,outcome,[11],inactive
same,outcome,[12],inactive
same,outcome,[13],inactive
same,outcome,[14],inactive
same,outcome,[15],inactive
same,Potency,[16],inactive
same,Potency,[17],inactive
